# Measurements reported in PubChem BioAssay AID540333 (Southern Research Specialized Biocontainment Screening …, 2011).
# Screen size: about 10,000 compounds; about 320 (3.2%) were called active. The list comes from a sample in which actives are over-represented; it also holds similar structures and randomly drawn compounds. Unmarked numbers belong to inactive results. Cut-off read from the data, not from the text of the source: active = CPE inhibition mostly above about 9.1% (no sharp cut-off); inactive = mostly below about 7.2%.
# Assay: antivirals protecting cells from dengue CPE – CPE readout, HTS (AID 540333)
# Details: Dengue virus CPE inhibition in host cells, at 20 µM; active compounds read high
row,Compound,CPE inhibition
1,CCCCCCCNC(=O)C1(CC2CC(c3ccccc3)=NO2)CCN(C(=O)OC(C)(C)C)CC1 (stereo not drawn),14.1% (active)
2,O=C(Cc1cccs1)N/N=C/c1ccco1,0.08%
3,C/C(=N\NC(=O)CSc1nnc(C)s1)c1ccc(Cl)cc1,inactive
4,CCOC(=O)/C(N=Nc1sc(C(=O)OC)c(C)c1C(=O)OCC)=C(\O)CCl,0.165%
5,CCOC(=O)N1CCC(N2Cc3cccc(C(=O)N4CC(C)CC(C)C4)c3C2=O)CC1 (stereo not drawn),inactive
6,Cc1ccccc1C(=O)Nc1c2c(nc3ccccc13)CCCC2,inactive
7,O=C(Cc1ccccc1)Nc1cc(Cl)ccc1Sc1ccccc1,0.52%
8,COc1ccc(C2CC(=O)C3=C(C2)Nc2ccccc2NC3c2coc3ccccc3c2=O)cc1OC (stereo not drawn),51.7% (active)
9,CCC(C(=O)OCC(=O)Nc1ccccc1-c1ccccc1)c1ccccc1 (stereo not drawn),4.5%
10,Cc1ccc(NS(=O)(=O)c2ccc(OCC(=O)NCc3ccncc3)cc2)cc1,0.315%
11,CCOc1ccccc1NC(=O)c1cc(C(=O)c2cc(OC)ccc2O)coc1=N,inactive
12,Cc1ccccc1CSCC(=O)Nc1ccccc1-c1ccccc1,2.64%
13,O=S(=O)(Nc1cccc2c1CCCC2)c1ccc(Cl)cc1,21.1% (active)
14,CC(=O)CC[C@@H](C)O[C@@H]1OC(C)[C@H](O)CC1O (stereo partly drawn),0.175%
15,Cc1nn(-c2ccccc2)c(C)c1/C=N/NC(=O)CSc1nnc(SCc2cccc3ccccc23)s1,4.67%
16,CCOc1ccccc1NC(=S)NNS(=O)(=O)c1c(C)cc(C)cc1C,inactive
17,O=C(COC(=O)c1oc2ccccc2c1COc1ccccc1)NCCN1C(=O)CSC1=O,1.47%
18,COc1ccc(OCCCC(=O)Nc2cccc([N+](=O)[O-])c2C)cc1,inactive
19,CC(Sc1nnc(NC2CCCCC2)s1)C(=O)Nc1ccc2c(c1)C(=O)c1ccccc1C2=O (stereo not drawn),11.9% (active)
20,Fc1cccc(NC(=S)NCCN2CCOCC2)c1,0.255%
21,S=C(NCCN1CCOCC1)Nc1ccccc1Cl,inactive
22,O=C(CSc1nnc(CNC(=O)C23CC4CC(CC(C4)C2)C3)n1-c1ccccc1)Nc1ccc(F)cc1,6.17%
23,CN(C)c1ccc(P(=O)(Nc2ccccc2)N2CCOCC2)c(NC(=O)c2cccs2)c1 (stereo not drawn),2.15%
24,Cc1ccccc1OCCNC(=O)/C=C/c1ccccc1,inactive

row,Compound,CPE inhibition
1,O=C(c1cc(-c2ccccc2)nn1CC1CC(c2cccnc2)=NO1)N1CCOCC1 (stereo not drawn),0.185%
2,O=C(NC1CCCC1)C(c1ccncc1)N(Cc1ccccc1)C(=O)c1ccc(-c2ccccc2)[nH]1 (stereo not drawn),3.1%
3,CC(C(=O)NCC1CCCCC1)N1CCN(S(=O)(=O)/C=C/c2ccccc2)CC1 (stereo not drawn),0.61%
4,O=Cc1cc([N+](=O)[O-])ccc1N1CCOCC1,0.035%
5,CCOc1ccccc1NC(=S)N(Cc1cc2ccc(C)cc2[nH]c1=O)CC1CCCN1CC (stereo not drawn),inactive
6,O=[N+]([O-])c1cccc(C(=S)N2CCN(c3ccccc3)CC2)c1,0.055%
7,COC(=O)CNC(=O)C1Nc2ccc(OC(F)(F)F)cc2C2C=CCC12 (stereo not drawn),0.595%
8,CC(C)c1ccc(S(=O)(=O)N2CCN(C(=S)NCc3ccco3)CC2)cc1,13.8% (active)
9,Cc1ccc(S(=O)(=O)N(C)Cc2ccc(C(=O)N/N=C/c3ccc(OC(F)F)cc3OC(F)F)cc2)cc1,2.12%
10,O=C(CSc1cccc[n+]1[O-])Nc1cc(S(=O)(=O)N2CCOCC2)ccc1Cl,inactive
11,CC(C)(C)N1C(=O)[C@H]2[C@@H](c3ccc(Br)cc3)N3C(=O)N(c4ccccc4)C(=O)[C@@]3(C)[C@H]2C1=O,2.17%
12,Cc1ccc(CN2CCN(CC(=O)N/N=C/c3c[nH]c4ccccc34)CC2)cc1,0.79%
13,O=Cc1ccc(OC2OCCOC2Oc2ccc(C=O)cc2)cc1 (stereo not drawn),15.4% (active)
14,O=C(CNc1cccc(C(F)(F)F)c1)N/N=C/c1cccc(Br)c1,9% (active)
15,Nc1nonc1C(=O)NCCNS(=O)(=O)c1ccc(F)cc1,inactive
16,C[C@H](NS(=O)(=O)c1ccc(Cl)cc1)C(=O)OCC(=O)NC(=O)Nc1ccc2c(c1)OCCO2,0.475%
17,Cc1ccc(-c2nn(-c3ccccc3)cc2C(=O)OCC(=O)Nc2ncc(Cl)cc2Cl)cc1,0.085%
18,CCCCn1[nH]c(-c2ccccc2)cc1=O,inactive
19,Cc1ccc(/C=C/C(=O)NCCCN2CCN(CCCNC(=O)/C=C/c3ccc(C)o3)CC2)o1,0.03%
20,COc1ccc2[nH]c(O)c(N=NC(=N)N)c2c1,0.45%
21,O=C(NNc1ccccc1Cl)C(O)(c1cccc(C(F)(F)F)c1)c1cccc(C(F)(F)F)c1,20.4% (active)
22,COC(=O)CN1C(c2cccc(Cl)c2)=Nc2ccc(Cl)cc2C1c1ccccc1 (stereo not drawn),14.1% (active)
23,CC(Sc1nnc(-c2ccccc2)c(-c2ccccc2)n1)C(=O)Nc1ncc(Cl)cc1Cl (stereo not drawn),0.725%
24,O=C(NC(=S)N1CCN(c2ccc([N+](=O)[O-])cc2)CC1)c1ccccc1F,1.42%
